# TDP1 cell CPT: DT40-hTDP1 cell growth loss with CPT | Potency, µM (titrated, usually from 46.2 µM), hits mostly inhibitors | chicken DT40 Tdp1-/-;hTDP1 cells + 20 nM CPT, ATP luminescence, 48 h | actives 12% (n = 420,000); further: nearly all actives have a fitted effect of over 55% in size
#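 Chicken DT40 Tdp1-/- cells stably complemented with human TDP1 were seeded at 400 cells/well in medium containing 20 nM camptothecin, exposed to pin-transferred compounds, and grown at 37 °C for at least 48 hr. Viability was read as ATP luminescence.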
# TDP1 block: TDP1 (human) enzyme inhibition | Q9NUW8 | Potency, µM (titrated, usually from 130 µM), most hits filed as inhibitors | actives 0.28% (n = 350,000) | AID 485290 | recombinant TDP1, AlphaScreen DNA substrate cleavage; further: nearly all actives have a fitted effect of over 40% in size
# Target sequence (Q9NUW8 whole entry, looked up): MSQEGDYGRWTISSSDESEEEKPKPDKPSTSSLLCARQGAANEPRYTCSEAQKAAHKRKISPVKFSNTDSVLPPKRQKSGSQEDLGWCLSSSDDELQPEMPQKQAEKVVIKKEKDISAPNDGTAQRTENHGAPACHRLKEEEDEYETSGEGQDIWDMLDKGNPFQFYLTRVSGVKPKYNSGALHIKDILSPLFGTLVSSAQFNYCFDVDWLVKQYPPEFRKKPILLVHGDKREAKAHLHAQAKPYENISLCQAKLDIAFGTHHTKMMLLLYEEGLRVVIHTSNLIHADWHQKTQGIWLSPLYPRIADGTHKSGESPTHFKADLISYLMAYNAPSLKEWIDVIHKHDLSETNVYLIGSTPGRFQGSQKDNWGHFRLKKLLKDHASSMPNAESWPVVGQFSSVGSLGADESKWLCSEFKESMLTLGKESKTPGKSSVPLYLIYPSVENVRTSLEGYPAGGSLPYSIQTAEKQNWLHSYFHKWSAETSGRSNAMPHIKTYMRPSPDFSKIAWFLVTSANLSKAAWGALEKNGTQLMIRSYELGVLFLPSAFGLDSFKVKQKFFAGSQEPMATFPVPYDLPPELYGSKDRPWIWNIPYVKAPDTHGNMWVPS
#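 Compounds were preincubated with Tdp1 (1 nM final) for 15 min at room temperature before substrate (15 nM final) started a 5 min reaction; beads (10 ug/ml final) were then added for 10 min before AlphaScreen detection.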
# CtBP-E1A inh: inhibitors of CtBP/E1A interaction; activity change, % (test concentration not listed); AID 651724; AlphaScreen GST-E1A/His-CtBP binding, 1536-well; stronger effect = lower value; actives 0.49% (n = 340,000); in the data active means activity change below about -65%; inconclusive means mostly about -30% to -63%
#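 Protein mix (5X: 125 nM each GST-E1A, His-CtBP) was incubated with pinned compound 2 h at 37 deg C in dark, in 50 mM Tris pH 8.0 buffer with 300 mM NaCl. Glutathione donor and nickel acceptor beads followed; AlphaScreen signal read after 1 h.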
# IL1B secr inh: inhibitors of inflammasome signaling (IL-1 beta secretion); actives 4.7% (n = 360,000); THP-1 LPS/ATP IL-1B secretion, AlphaLISA, 16 h; stronger effect = lower value; activity change, % at 57.5 µM; in the data active means activity change below about -50%; inconclusive means mostly about -30% to -49%
#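 THP-1 cells pretreated 1 hr with compounds (up to 57.5 uM final), then stimulated with LPS (250 ng/mL final) plus ATP (1.25 mM final); secreted IL-1B measured by AlphaLISA after 16 hr, decreased signal indicating inhibition.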
# DT40 TDP1 no CPT: qHTS for Inhibitors of human tyrosyl-DNA phosphodiesterase 1 (TDP1): qHTS in cells in absence of CPT; AID 686978, 2013; DT40 Tdp1-/- hTDP1 cells, no CPT, ATP luminescence, 48 h; actives 15% (n = 420,000); Potency, µM (series often up to 46.2 µM), most hits filed as inhibitors; further: nearly all actives have a fitted effect of over 55% in size
#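 Readout: luminescence from CellTiter-Glo after 30 min in the dark at RT. Cells: DT40 Tdp1-/- with stable hTDP1, 400/well. Exposure: compounds alone, ≥48 hr, 37 °C.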
# Six1-Eya2 inh: blocks human Six1 binding to Eya2 | activity change, % (no concentration beside the values) | actives 0.56% (n = 360,000) | AlphaScreen GST-Six1/His-Eya2 binding, biochemical; stronger effect = lower value; in the data active means activity change below about -65%; inconclusive means mostly about -30% to -63%
#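 AlphaScreen luminescence read after one hour at 37 °C in darkness. Pin-transferred compounds met GST-Six1 and His-Eya2 protein (5X stock 250 nM/500 nM) plus glutathione donor and Ni-chelate acceptor beads (5X, 50 ug/mL).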
# Numbers stand for hits; . = inactive; ? = inconclusive; / = no result given; [ ] = dose if it differs, or a comment. Hits are enriched below; roughly 18% of the tested compounds scored in any of these assays. Unless noted, the call rests on the fitted dose curve; in most records, active means well fitted curve in the direction sought with a large enough effect; inconclusive means small, poorly fitted or top-dose-only effect, or another doubt; inactive means no such curve, though single readings can be large; an effect the other way counts as inactive or inconclusive.
SMILES,TDP1 cell CPT,TDP1 block,CtBP-E1A inh,IL1B secr inh,DT40 TDP1 no CPT,Six1-Eya2 inh
Nc1cc(=O)[nH]c(SCC(=O)Nc2ccc(S(=O)(=O)N3CCCC3)cc2)n1,.,.,.,.,.,.
Cc1nc(-[n+]2nc(-c3ccncc3)nn2-c2ccccc2)sc1C,1.5µM,/,-88,?,1.8µM,-91
CCN(CC)c1ncnc2c1cnn2Cc1ccc(Cl)cc1,20.6µM,.,.,?,?,.
COc1ccc(OCCNc2cc(N3CCCCC3)ccc2[N+](=O)[O-])cc1,18µM,.,.,?,23µM,?
c1ccc(CSc2ncnc3c2ncn3C2CCCCO2)cc1 (stereo not drawn),.,/,.,-50,?,.
CCc1ccccc1NC(=O)CSC1=Nc2ccccc2C2=NC(Cc3ccccc3)C(=O)N12 (stereo not drawn),16.4µM,.,/,/,?,/
CCOC(=O)C1=C(O)/C(=C/c2cccc(OC)c2O)N=C1C,?,.,.,.,.,.
CC1CCCCC12NC(=O)N(CC(=O)N(C)Cc1nc3ccccc3c(=O)[nH]1)C2=O (stereo not drawn),.,.,/,.,.,.
COc1cc(OC)cc(C(=O)Nc2ccc3nc(N4CCCCC4)cc(C)c3c2)c1,15µM,.,/,/,16µM,/
Cc1ccc(Nc2nc(N3CCOCC3)nc(N3CCOCC3)n2)cc1,18µM,.,.,/,18µM,.
Cc1ccc(CNC(=O)Cn2nc(C)n3cccc3c2=O)cc1,.,.,/,/,.,/
Cc1ccc(NC(=O)c2cc3c(s2)CCCC3)cc1,?,.,.,-53,.,.
COc1ccc(-c2cn(CCC(=O)O)c(-c3ccncc3)n2)cc1,.,.,.,.,.,.
COc1cc(SC)ccc1C(=O)OCC(=O)N1CC(=O)Nc2ccccc21,.,.,.,.,?,.
CC(=O)Nc1cccc(NC(=O)c2cccc(-c3ccc(O)cc3)c2)c1,?,.,.,.,?,.
CN1CCC(Oc2ccc(Sc3ccccc3)cc2)CC1,?,.,.,-54.5,23.1µM,.
CCOC(=O)n1c(=O)[nH]c2ccc(Br)cc21,.,.,.,.,18µM,.
COc1cc(CNCc2ccccn2)ccc1OCc1ccc(Cl)c(Cl)c1,?,.,?,-92.8,?,.
Cc1ccccc1OCc1nc2ccc(S(=O)(=O)N3CCOCC3)cc2[nH]1,?,.,.,.,.,.
COc1ccc(-c2cn(-c3ccc(SC(F)F)cc3)c3[n+]2CCC3)cc1OC,?,.,.,.,18.4µM,.
COc1ccc(Nc2nc(N)c([N+](=O)[O-])c(NCc3ccccc3)n2)cc1,?,.,/,.,16.4µM,.
O=C(Nc1ccc2nc(-c3ccccc3)[nH]c2c1)c1ccco1,?,.,.,.,21µM,?
O=C(CN1CCN(Cc2ccccc2)CC1)Nc1ccc(Cl)cc1,.,/,/,.,.,.
COCc1cc(C)n(CC(=O)OC)c(=O)c1C#N,.,.,.,.,.,.
CCCCCCC(CC(=O)NCc1cccnc1)CC(=O)NCc1cccnc1,.,/,.,.,.,.
SMILES,TDP1 cell CPT,TDP1 block,CtBP-E1A inh,IL1B secr inh,DT40 TDP1 no CPT,Six1-Eya2 inh
CC(C)(C)c1ccc(OCc2ccc(C(=O)NCc3cccnc3)o2)cc1,21µM,.,/,.,8.2µM,.
COc1ccc(C(=O)Nc2ccnn2C2CCN(Cc3ccn[nH]3)CC2)cc1,.,.,.,.,.,.
COc1cccc(NC(=O)Nc2nnc(Cc3ccccc3)s2)c1,?,.,/,.,?,.
Cc1ccc(CN2CCCn3nc(C(=O)NCCC(C)C)cc3C2=O)cc1,.,.,/,/,.,/
Cc1ccc(-n2c(C)c([N+](=O)[O-])c3ccc(O)c(CN(C)C)c32)cc1,?,.,.,?,?,.
COc1ccccc1C(=O)N(CCC1CCCN1C)c1nc2ccccc2s1 (stereo not drawn),.,.,.,-78,?,.
CC(=O)NCCn1c(C)cc2ccccc21,.,.,.,.,?,.
O=c1[nH]ncc2ccccc12,/,.,/,/,/,/
CN(CC(=O)Nc1ccc(Cl)c(C(F)(F)F)c1)C(=O)C1CSC2(C)CCC(=O)N12 (stereo not drawn),?,.,.,.,18µM,.
O=C(O)c1nn(CC(=O)N2CCN(c3ncc(C(F)(F)F)cc3Cl)CC2)c(=O)c2ccccc12,.,.,.,.,16µM,.
Cc1ccc(S(=O)(=O)c2c(Nc3cc(F)ccc3F)sc(C(=O)c3ccc(F)cc3)c2N)cc1,20.6µM,.,/,/,16.4µM,/
Cc1ccsc1C(=O)N1CCC1(C)C(=O)NCc1cccc2ccccc12 (stereo not drawn),?,/,.,.,?,.
O=C(N/N=C/c1ccc(O)c(Br)c1)c1cc2c(ccc3ccccc32)o1,?,.,.,?,.,.
COc1ccc(S(=O)(=O)N2CCN(c3ccccn3)CC2)cc1OC,.,.,.,.,.,.
Cc1[nH]c2ccc(C(=O)OC(C)C(=O)NCc3ccccc3)cc2c1C (stereo not drawn),13µM,/,.,-56.5,6.51µM,.
O=c1cc(-c2ccccc2)cc(-c2ccccc2)n1O,21µM,/,?,.,16µM,.
CCCn1nc(C(=O)NC2CC2)c2ccccc2c1=O,.,.,.,.,.,.
CO/N=C(\N)c1nonc1N,.,/,.,.,.,.
O=C(CN1CCN(CC(=O)Nc2ccccc2F)CC1)Nc1ccc(Cl)c(C(F)(F)F)c1,7.3µM,.,/,/,6.5µM,/
Cc1ccc2[nH]c(C(F)(F)F)cc(=O)c2c1,?,.,.,/,11.6µM,.
O=C1CC(c2ccccc2)CC2=C1CN(C1CCCCC1)CN2 (stereo not drawn),?,.,.,.,?,.
Cc1cccc(C(=O)Nc2ccc(-c3nc4ccccc4s3)cc2Cl)c1,?,.,/,/,?,/
c1ccc(-c2cnc(C3CCCCC3)o2)cc1,.,/,.,.,.,.
Cc1ccc(Cn2ccc(NC(=O)c3cc(CC(C)C)on3)n2)cc1,?,.,.,.,21µM,.
CC(C)[C@@H](C(=O)NC1CC1)N1C(=O)N2CCc3c([nH]c4ccccc34)[C@@]2(C)C1=O,?,/,.,.,.,.
O=C(NNC(=S)Nc1ccc(Br)cc1)c1ccccc1,?,.,.,.,?,.

# Assay outcomes (PubChem)
